The record followed here is PubChem BioAssay AID2174 (The Scripps Research Institute Molecular Screening Center, 2009).

Each structure is given as a SMILES string. Among all 320,000 compounds or so, about 500 (0.16%) were called active.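 The calls were made as follows: active = inhibition above the mean of all tested compounds plus 3 SD, set per campaign (cut at about 14% in these data); inactive = the rest.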 This excerpt belongs to a sample that is enriched for actives.

In general, inhibition refers to the drop in the measured response relative to a control, in per cent.

The target in the assay is Acyl-protein thioesterase 1 (Homo sapiens) (UniProt O75608). The assay is described as follows: LYPLA1 inhibitors, primary screen, counter-screen for PME1 inhibitor project, biochemical, fluorescence polarization, FP-Rh probe ABPP (AID 2174).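 Also: inhibitors block serine hydrolase probe labeling of LYPLA1 so polarization falls; 0% = enzyme with DMSO and 100% = wells lacking LYPLA1.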 The note with it: recombinant LYPLA1, FP-Rh probe fluorescence polarization; at 5.9 µM; hits give high values. (In general: Counterscreens check selectivity or assay interference.)
Chain of Acyl-protein thioesterase 1 (Homo sapiens) (O75608 whole entry, looked up): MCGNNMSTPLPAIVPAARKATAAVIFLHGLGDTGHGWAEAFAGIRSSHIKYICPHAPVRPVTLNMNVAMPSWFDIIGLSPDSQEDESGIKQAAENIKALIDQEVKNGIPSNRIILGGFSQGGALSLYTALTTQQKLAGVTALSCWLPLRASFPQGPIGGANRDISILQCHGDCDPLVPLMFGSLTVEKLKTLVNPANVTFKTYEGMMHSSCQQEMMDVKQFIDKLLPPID
On to `COCCOC(=O)c1sc(=S)n(CCOC)c1N`, for which the inhibition is 19.7% (active).

Regarding `Cc1c(Br)c([N+](=O)[O-])nn1CC(=O)N1CCN(Cc2ccccc2)CC1`, the inhibition is 1.03% (inactive).

Turning to `C=C(C)CSc1nc(N)c2c3c(sc2n1)CCC3`, the inhibition is -2.73% (inactive).

Turning to `O=C(COc1ccc(Cl)cc1)N1CCN(c2cccc(C(F)(F)F)c2)CC1`, the inhibition is 20.5% (active).

In the case of `Cc1c(C(=O)NCCN2C(=O)S/C(=C\c3cccs3)C2=O)cccc1[N+](=O)[O-]`, the inhibition is -7.3% (inactive).

`CC(C)S(=O)(=O)c1csc(NC(=O)Nc2ccc(Cl)cc2)c1Cl`: the inhibition was -33.1% (inactive).

For `COc1ccccc1C(CNC(=O)c1cccc(S(=O)(=O)Nc2ccc(F)cc2)c1)N(C)C` (stereo unspecified), the inhibition is -0.85% (inactive).

In the case of `CC1=C(C)C(=O)OC(C(C)C2CCC3C4CC=C5CC(OC6OC(COC7OC(CO)C(O)C(O)C7O)C(O)C(O)C6O)CC(O)C5(C)C4CCC23C)C1` (stereo unspecified), the inhibition was -11.7% (inactive).

As to `COc1ccccc1-n1c(=S)[nH]c2c(sc(=S)n2-c2ccc(C)cc2C)c1=O`, the inhibition is 2.01% (inactive).

For the compound `COc1ccc(-c2nc(CS(=O)CC(=O)NCc3ccccc3)c(C)o2)cc1OC` (stereo unspecified), the inhibition is -1.5% (inactive).

For `Cc1ccc(N2CCN(/N=C/c3cccs3)CC2)cc1`, the inhibition is 2.05% (inactive).

For the compound `CCOC(=O)c1c(/N=C/c2cc(C)ccc2O)sc2c1CCC2`, the inhibition is -3.88% (inactive).

`COC(=O)c1cc2c(ccn2C)n1C`: the inhibition was -0.69% (inactive).

For `CCOC(=O)Cc1csc(NC(=O)CN(C)S(=O)(=O)c2ccc3c(c2)CCC(=O)N3)n1`, the inhibition was -0.84% (inactive).

Take `O=C(COC(=O)CCOc1ccccc1)Nc1cc(S(=O)(=O)N2CCCCC2)ccc1Cl`: the inhibition is -5.97% (inactive).

As to `C=CCNC(=O)c1sc(SC)cc1-c1ccc(Cl)cc1`, the inhibition was 21.3% (active).

Consider `CCNc1ccc(C(=O)OCC(=O)N2c3ccccc3NC(=O)C2(C)C)cc1[N+](=O)[O-]`, for which the inhibition was 2.28% (inactive).

For `Cc1ccccc1NC(=O)NC1(C(=O)N2CCCC2)CCCCC1`, the inhibition was 5.72% (inactive).

`O=c1[nH]c2cccnc2n1-c1ccc([N+](=O)[O-])cc1`: the inhibition was -1.44% (inactive).

Consider `COc1ccc(C2C(C#N)=C(N)Oc3n[nH]c(C)c32)cc1CN1CCN(c2ccc(F)cc2)CC1` (stereo unspecified), for which the inhibition was -1.23% (inactive).

`Cc1ccccc1Nc1nc(N)nc(CSc2ccccc2)n1`: the inhibition is -4.27% (inactive).

As for `COc1ccccc1C(=O)NC(CCSC)C(=O)NNC(=O)c1ccccc1C` (stereo unspecified), the inhibition is 2.08% (inactive).

In the case of `COc1cnn(-c2ccc([N+](=O)[O-])cc2)c(=O)c1Cl`, the inhibition was 3.8% (inactive).

As to `Cc1ccc(NC(=O)c2ccc(CSc3ncnc4nc[nH]c34)cc2)c(C)c1`, the inhibition was -1.38% (inactive).

Regarding `Cc1ccc(Oc2ccc3c(c2)C(=O)N(c2cccc4cccnc24)C3=O)cc1`, the inhibition is -5.81% (inactive).

For the compound `CC1CCCCC1NC(=O)NC(=O)COC(=O)C1=NN(c2ccccc2)C(=O)CC1` (stereo unspecified), the inhibition was -3.28% (inactive).

Consider `O=[N+]([O-])c1ccc(N(CCO)Cc2ccccc2)c([N+](=O)[O-])c1`, for which the inhibition is -0.28% (inactive).

As to `Cc1nc(C(=O)N2CCCC(C(=O)c3ccc(Cl)cc3)C2)cs1` (stereo unspecified), the inhibition is -0.29% (inactive).

On to `CCc1noc(C)c1C(=O)N1CCN(S(=O)(=O)c2cccc(C(F)(F)F)c2)CC1`, for which the inhibition was -4.37% (inactive).

Consider `NS(=O)(=O)c1ccc(NC(=S)NNC(=O)c2cccs2)cc1`, for which the inhibition is 0.82% (inactive).

`O=C(NCCc1ccccc1)C(=O)NCC1OCCN1S(=O)(=O)c1cccs1` (stereo unspecified): the inhibition is 2.86% (inactive).

`CCc1[nH]nc(C(=O)N2CCCC(CO)(Cc3ccc(F)cc3F)C2)c1C` (stereo unspecified): the inhibition is -0.39% (inactive).

As for `O=C(CCCn1c(SCC(=O)c2ccccc2)nc2ccccc2c1=O)NCC1CCCO1` (stereo unspecified), the inhibition is 2.13% (inactive).

On to `CCCCCCCCCCCC(=O)O`, for which the inhibition was 1.07% (inactive).

With `O=C1CN(C(=O)COc2c(Cl)cccc2Cl)c2ccccc2N1`, the inhibition was -0.08% (inactive).

As for `O=C(CCn1c(SCC(=O)c2ccccc2)nc2ccccc2c1=O)NCc1ccc(F)cc1`, the inhibition is 33.2% (active).

Consider `CCCCN1C(=O)/C(=C2/Sc3ccc(Cl)cc3N2CC)SC1=S`, for which the inhibition is 2.19% (inactive).

Consider `CC(=O)Nc1ccc(C(=O)N(C2=NC(C)CS2)c2ccc(Cl)cc2)cc1` (stereo unspecified), for which the inhibition was -16.3% (inactive).

On to `O=c1c(-c2cccc(Cl)c2)c[nH]n1-c1ccccc1`, for which the inhibition is -3.25% (inactive).

As for `O=C(NCc1ccccc1Cl)C1CCN(c2ncnc3c2nc2n3CCCCC2)CC1`, the inhibition is 3.58% (inactive).

For the compound `CC(C)CC1(C(=O)NCc2ccccn2)C=CCN1C(=O)c1ccccc1` (stereo unspecified), the inhibition is 0.98% (inactive).

`O=C(N/C(=C\c1ccc(F)cc1)C(=O)N1CCCCCC1)c1ccccc1`: the inhibition is -1.76% (inactive).

As to `O=C(CC1Nc2ccccc2NC1=O)Nc1ccccc1` (stereo unspecified), the inhibition is -11.2% (inactive).

Regarding `CCn1c(CC(=O)Nc2ccc(C)cc2)nnc1SCC(=O)Nc1nc(C)cs1`, the inhibition was -2.24% (inactive).

On to `COc1cccc(/C=C/C(=O)OCC(=O)N2CCCc3ccccc32)c1`, for which the inhibition was -0.36% (inactive).

`CC(C)(C)NC(=O)COc1ccc(CNc2ccc3[nH]c(=O)[nH]c3c2)cc1`: the inhibition is -1.08% (inactive).

For the compound `CCOc1ccc(S(=O)(=O)N2CCCCC2)cc1NC(=O)CN1CCCC1c1cccs1` (stereo unspecified), the inhibition was -2.05% (inactive).

For the compound `O=C1CC(C(F)(F)C(F)(F)C(F)(F)C(F)(F)F)=Nc2ccccc2N1`, the inhibition is 0.46% (inactive).

Take `Cc1ccc(N(CC(=O)NC2CCCCC2)C(=O)CCCC(=O)Nc2ccccn2)c(C)c1`: the inhibition was -5.08% (inactive).

Take `CCCCn1c(N)c(N(CCC(C)C)C(=O)CC2OC(=O)c3ccccc32)c(=O)[nH]c1=O` (stereo unspecified): the inhibition was 16.4% (active).

On to `CC(CC(=O)C1C(C)C=CCC1(C)C)NNC(N)=O` (stereo unspecified), for which the inhibition is 0.24% (inactive).

Turning to `CCC(=C/c1sc2ccc3ccccc3c2[n+]1C)/C=C1\Sc2ccc3ccccc3c2N1C`, the inhibition was 25% (active).

Take `Nc1nc(SCC(=O)NNc2c(Cl)cc(Cl)cc2Cl)n[nH]1`: the inhibition was 2.34% (inactive).

As for `COC(=O)c1ccc(SCc2ccccc2)nc1`, the inhibition was -1.56% (inactive).

With `Cc1cccc(N2CCN(C(=O)CCS(=O)(=O)c3ccc4c(c3)NC(=O)C(C)S4)CC2)c1C` (stereo unspecified), the inhibition is 2.02% (inactive).

As for `COc1cccc(NC(=O)N2CCCC2C(=O)NC2CCCCC2)c1` (stereo unspecified), the inhibition was 15.1% (active).
